Compounds with a hit are over-represented: about 7.8% of the library has one in this group of screens.
LASV entry inh – inhibitors of Lassa virus binding or cell entry | Lassa virus pseudotype entry inhibition, cell reporter | Potency, µM (titrated, usually from 37.9 µM), for inactives: at the top dose activity change, negative = inhibition, hits mostly inhibitors | 1.2% of 300,000 active | AID 540256; calls by dose curve; tested in HEK293 cells; note: potency is the fitted concentration of half-maximal effect; nearly all actives have a fitted effect of over 50% in size
HCV inhibitor – inhibitors of hepatitis C virus infection; Huh7.5.1 HCVcc-Cre infection, luciferase reporter, 44 h; Potency, µM (highest dose often 41.8 µM), for inactives: at the top dose activity change, negative = inhibition, actives largely listed as inhibitors; 3.4% of 340,000 active; active = well fitted inhibition curve with a large enough effect; inconclusive = small, poorly fitted or top-dose-only effect, or another doubt; inactive = no such curve, though single readings can be large or run the other way; note: potency is the fitted concentration of half-maximal effect
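HCVcc-Cre virus at an moi near 0.5 was added right after compound to cells cultured 4 h from seeding (1,000 cells/well). Luciferase activity was determined 44 h later, 15 min after substrate addition at RT.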
HCMV inh – human cytomegalovirus inhibition. HFF cells, HCMV-luciferase reporter, 72 h; active compounds read low. activity change, negative = inhibition, % at 57.5 µM. 4.5% of 410,000 active; in the data active = activity change below about -60%; inconclusive = no clear call, values can overlap the other calls; inactive = above about -39%
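Steps: HFFs plated, 16 h 37C; compounds added; HCMV-luciferase added to MOI 1 PFU/cell; 72 h 37C; OneGlo reagent, 5 min room temperature; luminescence read, normalized to controls.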
Vaccinia Venus – vaccinia inhibition (Venus reporter); 0.46% of 330,000 active; AID 720580; Vaccinia virus Venus reporter expression, fluorescence; Potency, µM (series often up to 36.5 µM), for inactives: top-dose activity change, negative = inhibition, hits mostly inhibitors; calls by dose curve; tested in A549 cells; note: potency is the fitted concentration of half-maximal effect; nearly all actives have a fitted effect of over 30% in size
MARV entry inh – inhibitors of Marburg virus binding or cell entry; Marburg virus pseudotyped entry inhibition, cell reporter; Potency, µM (doses to about 37.8 µM), for inactives: at the top dose activity change, negative = inhibition, hits mostly inhibitors; 1.8% of 300,000 active; calls by dose curve; tested in HEK293 cells; note: potency is the fitted concentration of half-maximal effect
Vaccinia mCherry – inhibitors of vaccinia virus infection (mCherry reporter signal); Potency, µM (top dose mostly 36.5 µM), inactives show top-dose activity change, negative = inhibition, hits mostly inhibitors; 0.63% of 310,000 active; Vaccinia virus mCherry reporter infection, fluorescence; AID 720579; calls by dose curve; tested in A549 cells; note: potency is the fitted concentration of half-maximal effect; nearly all actives have a fitted effect of over 35% in size
* = called active by the depositor; i = inactive; ? = inconclusive; . = no result shown; ! = repeats disagree; [ ] = dose if it differs, or a comment. % is set by controls: 0 for no effect and ±100 for the full control effect.

SMILES	LASV entry inh	HCV inhibitor	HCMV inh	Vaccinia Venus	MARV entry inh	Vaccinia mCherry
CCOC(=O)c1c(C)oc2nc(C)nc(NCCCN3CCN(c4ccccc4OC)CC3)c12	?	.	6	-10%	.	-22%
Cc1ccc(SCc2nc(N)nc(Nc3ccccc3C)n2)c(C)c1	-16%	?	-61*	.	-1%	.
O=C(NC1CCCCCC1)c1cccc(N2CCCC2=O)c1	-25%	25µM*	28	-22%	?	-24%
Cc1ccc(Nc2c(-c3ccccn3)nc3cc(C)ccn23)cc1	?	2.8µM*	0	?	?	?
Oc1cccc(Nc2nccc3[nH]c(-c4ccccc4)cc23)c1	.	.	-7	.	.	.
C#CCN(C[C@@H]1[C@@H](OC(=O)NCc2ccc(OC)c(OC)c2)[C@@H](OC(=O)NCc2ccc(OC)c(OC)c2)Cn2c(=O)n(CCCCCC)c(=O)n21)S(=O)(=O)c1ccc(C)cc1	.	.	-16	-26%	.	-10%
CCOC(=O)c1[nH]c2ccc(OC)cc2c1NC(=O)c1ccc2c(c1)OCO2	-18%	?	11	.	0%	.
COC(=O)c1cccc(NC(=S)NCc2ccc(Cl)cc2)c1	-10%	-16%	-33	-29%	-5%	-13%[1.46 µM]
CC1=C(C(=O)Nc2ccccc2)C(c2ccc(C)cc2)N=C(Nc2nc3ccccc3o2)N1 (stereo not given)	?	-26%	-67*	?	?	?
Cc1noc(C)c1C(=O)Nc1sc(C)c(-c2ccccc2)c1C#N	14%	3%	-104*	4%	-1%	-7%
CCOc1ccc(CCNC(=O)C2CCCN(c3nnc(C)c4c(C)n(-c5ccccc5)nc34)C2)cc1 (stereo not given)	-15%[46.1 µM]	.	?	-14%	.	-18%
COc1ccccc1N1CCN(CC(O)COc2cc(C)cc(C)c2)CC1 (stereo not given)	?	.	-23	-12%	?	-7%
O=C(COC(=O)/C=C/c1cccs1)NC1CC1	?	18%	-60*	-8%	?	i
COc1cc(/C=C(/C#N)c2nc3ccccc3[nH]2)ccc1Oc1ncccc1[N+](=O)[O-]	?	2.5µM*	?	-28%	-15%	?
N#Cc1c(N(CCO)CCO)nc(N)c2c(N)nc3c(c12)CC(=O)N3CC1CCCO1 (stereo not given)	.	19%	-23	.	.	.
Cc1ccc(CNC(=O)c2ccc(N3CCCC3)c(NC(=O)Nc3ccc(C)cc3)c2)cc1	1%[46.1 µM]	.	-74*	-26%	.	-25%
Cc1cccc(NC(=O)CCc2ccccc2)c1	30%	?	-1	1%	17%	-1%
CC(C)(CNC(=O)c1cnn(-c2ncc3c(n2)-c2ccccc2CC3)c1C1CC1)N1CCOCC1	.	.	.	-10%	.	i
CC1(C)[C@H](C(=O)NC2CCCCCC2)CC[C@]1(C)C(=O)O	.	.	.	.	21%	.
Cc1cc(C)c2nc(N(CCCN(C)C)C(=O)c3ccc(S(=O)(=O)N4CCCCCC4)cc3)sc2c1	?	11µM*	?	?	?	-21%
CCN(c1ccc(C)cc1C)S(=O)(=O)c1nnc(NC(=O)C(C)C)s1	.	-8%	-73*	.	.	.
O=C(NCCN1CCN(c2cccc(Cl)c2)CC1)c1ccc(CSc2nc3ccncc3[nH]2)cc1	?	?	-79*	-15%	?	-11%
CCN(CC)S(=O)(=O)c1ccc(-c2nnc(SCC(=O)Nc3nc(C)cs3)o2)cc1	0%	-2%	-21	11µM*	8%	5µM*
Cc1ccc(-c2cc(C(=O)N(Cc3ccccc3)Cc3ccco3)no2)cc1F	-1%[46.1 µM]	.	11	-3%	8%[46.1 µM]	-10%
Cc1cccc(Nc2nc(N)nc(N)c2S(=O)(=O)c2ccccc2)c1	-22%[46.1 µM]	.	-103*	-2%	?	-5%
SMILES	LASV entry inh	HCV inhibitor	HCMV inh	Vaccinia Venus	MARV entry inh	Vaccinia mCherry
CCCCOC(=O)c1cccc(NC(=O)/C=C/c2ccccc2Cl)c1	-28%[46.1 µM]	.	-95*	-22%	.	-21%
COC(=O)c1ccccc1NC(=O)C1=C(C)C(=O)OC12CCC(C)CC2 (stereo not given)	1%[46.1 µM]	.	-30	-5%	5%[46.1 µM]	-6%
Cc1ccccc1NC(=O)CCNC(=O)Cn1ccc2ccccc2c1=O	12%[46.1 µM]	.	11	-2%	20%[46.1 µM]	-12%
CCN(CC)c1ccc(C(=O)NNC(=O)c2ccc3c(=O)n4c(nc3c2)CCC4)cc1	.	0%	-10	.	.	.
CC(=O)/C(C#N)=C1\NC(=O)C(Cc2ccc(C)c(Cl)c2)S1 (stereo not given)	?	3%	-92*	56%[7.34 µM]	?	-2%[7.34 µM]
CCCCOc1ccc(Cc2c(Cl)nc(SC)nc2N2CCOCC2)cc1	-2%	-26%	-39	-14%	?	i
Cc1ccccc1CN1C(=O)Nc2ccccc2C(=O)N1C(C)(C)C	5%	4%	-38	-8%	?	-5%
COC(=O)c1ccc2c(c1)SC1=C(CCCC1=O)N2	-15%	?	125	128%	26%	-20%
COc1ccc(C(=O)NC2CCCCCC2)cc1S(=O)(=O)N1CCCc2ccccc21	7.1µM*	?	-62*	-10%	?	-11%
CCOC(=O)c1c(-c2ccccc2Cl)cn2ccccc12	13µM*	?	?	.	?	.
CC1=C(C(=O)Nc2ccc(Cl)cc2)C(c2ccccc2C)n2ncc(C(=O)Nc3ccc(C)cc3)c2N1 (stereo not given)	?	.	-32	-12%	5.6µM*	-3%
COc1ccc(-c2ccc3oc(-c4ccc(OC)cc4)c(C#CCO)c3c2)cc1	.	?	-92*	?	.	-26%
COc1ccc(-c2nc(CSCC(=O)N3CCN(c4ccccc4)CC3)c(C)o2)cc1	-7%[46.1 µM]	.	-65*	?	0%[46.1 µM]	?
CC1Cc2cc(S(=O)(=O)N3CCC(C(=O)Nc4ccccn4)CC3)ccc2N1C(=O)C1CCC1 (stereo not given)	?	7.9µM*	-73*	-28%	?	-23%
CN(Cc1ccc(F)cc1)C(=O)C(Cc1ccccc1)NC(=O)c1ccccc1 (stereo not given)	-21%	-18%	-17	-4%	?	5%
O=C(CN1C(=O)c2ccccc2S1(=O)=O)c1ccccc1Cl	.	.	-86*	.	.	.
COc1ccccc1NC(=O)COc1ccccc1C(=O)c1cnn(-c2ccccc2)c1	.	-28%	22	.	-5%	.
CC(C)Cn1c(SCC#N)nc2ccccc2c1=O	1%	-13%	-101*	-14%	-20%	-13%
CCCN(CCC)c1ccc(C2N=C(N)Nc3nc4ccccc4n32)cc1 (stereo not given)	9%[46.1 µM]	.	?	-25%	-3%[46.1 µM]	?
Cc1ccc(CNC(=O)C2CCN(S(=O)(=O)c3cn(C)cn3)CC2)cc1	-7%[46.1 µM]	.	?	-11%	.	i
Cc1cc(C)c2nc3sc(C(=O)N4CCOCC4)c(N)c3cc2c1	.	?	-94*	.	.	.
CN1CCN(c2nc3c(c(=O)n(C)c(=O)n3C)n2Cc2ccccc2)CC1	.	10%	-30	.	.	.
COc1ccc(OC)c(CN2CCC(CO)(CCOc3ccccc3)CC2)c1	1%[46.1 µM]	0%	52	-8%	?	i
CCOC(=O)CSc1nc(CC)nc2ccccc12	-6%	-25%	-16	-6%	-2%	-16%
N#CC1=C2SCN(c3ccc(F)cc3)CN2C(=O)CC1c1cccc(F)c1 (stereo not given)	.	-1%	-93*	0%	.	12%
CCOc1ccc(OCCSc2nc3ccccc3c(=O)[nH]2)cc1	-7%	13%	-10	.	4%	.
